ERK AVP inh = blocks ERK signaling stimulated by vasopressin. HEK293-V1b, vasopressin-stimulated pERK AlphaScreen. Potency, µM (series often up to 57.5 µM), inactives show at the highest dose activity, negative = inhibition, usual class: inhibitors. actives 0.99% (n = 72,000). AID 995; further: potency means the concentration at half of the fitted maximal effect; on the % scale 0 is the no-effect control and ±100 the full control effect; nearly all actives have a fitted effect of over 55% in size
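Overnight-seeded V1b-HEK293 cells in 1% FBS got compound, then vasopressin (25 nM final, 5 min, 37C), then lysis buffer. AlphaScreen detection of phospho-ERK; activity normalized to basal and full-stimulation controls.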
HBB splicing = alters splicing of the hemoglobin beta chain; Potency, µM (series often up to 46.1 µM), without a hit: at the highest dose activation, usual class: activators; actives 0.06% (n = 65,000); HBB splicing reporter cell assay, activation; EGFP reporter with mutant IVS2-654 intron; response scale: normalised to 500 nM splice-correcting PNA; further: potency means the concentration at half of the fitted maximal effect; 0% is about no effect
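Compounds were applied for 2 days to HeLa EGFP-654 cells, 500/well in Optimem with 2% FCS. The reporter's EGFP is disrupted by mis-splicing of beta-globin intron IVS2-654. Readout: summed well GFP fluorescence from 488 nm laser scanning; reference was 500 nM antisense […] 654 PNA.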
GFP derepression = derepresses silenced GFP locus in mouse C127i cells; mouse C127i GFP locus derepression, cytometry, 30 h; Potency, µM (highest dose often 46.1 µM), for the others: at the top dose GFP derepression (activation); actives 0.09% (n = 68,000); AID 597; further: % of control where 0% means no effect
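Derepression screen: silenced CMV-GFP reporter in murine C127i cells, 30 h compound incubation at 37 C, washed cells imaged by laser-scanning cytometer to enumerate GFP-expressing objects of 20 to 120 um.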
UbGFP stabilizer = proteasome inhibitors stabilizing ubiquitin-GFP reporter. Ubiquitin-GFP reporter cells, proteasome inhibition, GFP fluorescence; response scale: untreated = 0%, 10 µM MG-132 = 100%. Potency, µM (titrated, usually from 45.9 µM), for inactives: at the highest dose activation (GFP accumulation), hits mostly activators. 67,000 tested, under 10 active. AID 526; active means well fitted activation curve with a large enough effect, not every such curve was filed as active; inconclusive means small, poorly fitted or top-dose-only effect, or another doubt; inactive means no such curve, though single readings can be large or run the other way; further: potency means the concentration at half of the fitted maximal effect
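GFP accumulation read-out: laser plate cytometry counting ubiquitin(G76V)-GFP-expressing U2OS cells after 4 hr compound exposure at 37 °C. Titrations spanned 46 uM to 2.9 nM; 0% = basal, 100% = 10 uM MG-132; concentration-response curves fitted.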
Imprint erasure = genomic imprint erasure induction | mouse ES Peg3-LacZ reporter, beta-gal luminescence, 40 h | actives 0.02% (n = 110,000) | Potency, µM (titrated, usually from 60.7 µM), for inactives: at the highest dose activity change, positive = activation, actives largely listed as activators; further: potency means the concentration at half of the fitted maximal effect
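Imprint erasure is scored as LacZ activity from the silenced maternal Peg3 allele in feeder-free female ES cells cultured 40 h with LIF. Luminescence is normalized to in-plate negative controls and fitted to the Hill equation.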
The depositor's hits bear a star; ? = inconclusive; . = no result shown; [ ] = dose if it differs, or a comment. This excerpt belongs to a sample that is enriched for hits. Unless noted, the call rests on the fitted dose curve; in most records, active means well fitted curve in the direction sought with a large enough effect; inconclusive means small, poorly fitted or top-dose-only effect, or another doubt; inactive means no such curve, though single readings can be large; an effect the other way counts as inactive or inconclusive.

SMILES	ERK AVP inh	HBB splicing	GFP derepression	UbGFP stabilizer	Imprint erasure
N#C/C(=C(/N)Sc1ccc(N)cc1)c1ccccc1C(F)(F)F	0.32µM*	0%	.	.	4%
COc1cc2c(cc1OC)-c1cc(Nc3ccc4c(c3)OCCO4)nc(=O)n1CC2	10µM*	-4%[57.5 µM]	2%	-6%	-5%
Cc1ccc(C)c(-n2c(Cc3cc(=O)[nH]c(=O)[nH]3)nnc2SCC(=O)NCc2ccco2)c1	-19%	-2%	0%	8%	-7%
Cc1ccc(S(=O)(=O)N2C(=O)CCC2C(=O)NCc2ccco2)cc1 (centres undefined)	-1%	-1%	0%	7%	13%
COc1cccc(-c2ccc3ncnc(NCc4ccccc4OC)c3c2)c1	?	-1%	-3%[9.22 µM]	-3%	1%
COc1cccc(-c2nc(NC3CC3)c3ccccc3n2)c1	13µM*	-2%	-3%[9.22 µM]	-4%	-10%
O=c1cc(-c2ccc(O)cc2)oc2cccc(O)c12	4µM*	.	.	.	-76%
COC(=O)[C@H](CCSC)NC(=O)Nc1ccc(C)c(C)c1	0%	-1%[57.5 µM]	-2%	-5%	-5%
O=C(O)CCCC(=O)Nc1nc(-c2ccccc2)cs1	-3%	-5%	1%	1%	-49%
O=C(c1cnccn1)N1CCC2(CCCN(C(c3ccccc3)c3ccccc3)C2)CC1	40µM*	-1%	4%[9.22 µM]	-1%	.
COc1ccc(CCNC(=O)CN2C(=O)C3(OCCCO3)c3ccccc32)cc1OC	4%	3%[1.84 µM]	2%	19%	-10%
CC(=O)N[C@H]1[C@@H](O[C@@H](C)C(=O)O)[C@H](O)[C@H](CO)O[C@@H]1O	30%[25.7 µM]	0%[20.6 µM]	-2%[20.6 µM]	0%[20.5 µM]	-4%[16.8 µM]
CCCCCn1c(=N)n(CC(O)COc2ccccc2OC)c2ccccc21 (centres undefined)	13µM*	-1%	.	7%	5%
COC(=O)C(C)Sc1nc2c(c(=O)[nH]c(=O)n2C)n1CCC(C)C (centres undefined)	32µM*	0%[57.5 µM]	-2%	3%	2%
Nc1nc(Sc2ccc([N+](=O)[O-])c3nonc23)c2[nH]cnc2n1	21%[11.5 µM]	3.2µM*	?	-8%[9.17 µM]	-41%[10.9 µM]
CCn1c(CSc2nc3ccccc3s2)nc2ccccc21	40µM*	-4%[0.0738 µM]	0%	-9%[9.17 µM]	-15%
N#CC(C(=O)NCCc1ccccc1)c1nc2ccccc2nc1N1CCCCC1 (centres undefined)	13%	0%	-1%	-4%	5%
CCN1C(=S)SC(=O)C1=C1C=C(C)OC(C)=C1	-13%	-4%	27%	0%	2%
COc1ccccc1CNc1ncnc2ccc(-c3cccc(NS(C)(=O)=O)c3)cc12	16µM*	0%	2%[9.22 µM]	8%	-16%
CCCc1nc2sc3c(N4CCC(C)CC4)ncnc3c2c2c1CCCC2	.	.	.	.	10%[10.9 µM]
O=C1OCCC1Sc1nc2ccccc2n1-c1ccccc1 (centres undefined)	16µM*	1%	1%	1%	-8%
Cc1ccc2nc3c(cc(C(=O)NCC4CCCO4)c(=N)n3CCCOC(C)C)c(=O)n2c1 (centres undefined)	?	-2%[57.5 µM]	-2%	-6%	5%
O=C(Nc1ccc(Cc2ccncc2)cc1)C1CC1	7%	0%[57.5 µM]	1%	2%	-4%
CCOC(=O)c1ccc(NC(=O)CCc2nc(-c3ccccc3)no2)cc1	16µM*	0%	0%	1%	-34%
CCOC(=O)C(C(=O)OCC)c1cc(Br)c2noc3c2c1C(=O)c1ccccc1-3	25µM*	2%[57.5 µM]	2%	-2%	-32%
SMILES	ERK AVP inh	HBB splicing	GFP derepression	UbGFP stabilizer	Imprint erasure
COc1ccc(Cl)cc1NC(=O)C1CSC(c2ccncc2)=N1 (centres undefined)	16µM*	0%	5%	-3%	-20%
Clc1ccc(Cl)c(OCCN2CCOCC2)c1	-6%	-2%	3%	1%	-17%
COc1ccccc1N1CCN(C(=O)CCc2ccc(S(=O)(=O)NC(C)C)cc2)CC1	-27%	.	-3%	1%	-2%
Cc1cc(C)n(-c2nc(NC(C)(C)C)nc(NC(C)(C)C)n2)n1	-29%	-1%[9.22 µM]	13µM*	0%	3%
CN(C)c1ccc(-c2cncnc2-n2ccnc2)cc1	16µM*	1%	-1%[9.22 µM]	9%	?
COc1ccc(S(=O)(=O)N2CCC(C(=O)N3CCCCC3)CC2)cc1OC	12%	.	0%	2%	.
Nc1ncnc2c1c(-c1ccc(Oc3ccccc3)cc1)cn2C1CCCC1	7.9µM*	-2%	-1%	-2%	-25%
O=C(/C=C/c1ccc(O)cc1)c1ccc(O)cc1O	11%[11.5 µM]	0%[9.22 µM]	.	.	-89%
C=CCN(CC(=O)NCC1CCCO1)C(=O)CCC(=O)Nc1cc(C)on1 (centres undefined)	20%	.	-1%	-5%	.
CCCCNc1cc(NC2CCCCC2)c2c3c(onc13)-c1ccccc1C2=O	.	.	.	.	-7%[10.9 µM]
Cc1cccc2sc(N3CCN(C(=O)CS(=O)(=O)c4ccc(F)cc4)CC3)nc12	.	.	.	.	-7%[10.9 µM]
O=C(CS(=O)(=O)c1ccccc1)Nc1nc(-c2ccccc2)cs1	40µM*	10%	10%	-3%	-20%
CC(C)C1C(C#N)=C(N)Oc2n[nH]c(-c3cccs3)c21 (centres undefined)	16µM*	0%[57.5 µM]	-1%	-1%	0%
Cc1c(Br)cc(C(=O)N2CCCC2)c(C)c1C	-23%	-6%	0%	-6%	-10%
O=C(Cn1cc(SCc2ccccc2F)c2ccccc21)N1CCCC1	.	.	.	.	-17%[10.9 µM]
O=C(Cc1cccs1)N1CCN(c2nc(-c3ccc(Cl)cc3)cs2)CC1	?	.	-5%	4%	-15%
CCN(c1ccccc1)S(=O)(=O)c1ccc(NC(=O)c2cc(=O)c3cc(C)ccc3o2)cc1	.	.	.	.	7%[10.9 µM]
COc1ccccc1-c1nc(C#N)c(N2CCc3ccccc3C2)o1	20µM*	7%[0.369 µM]	0%	3%	-12%
Fc1ccc(Nc2ccnc(-c3ccc4c(c3)OCO4)n2)cc1	?	-1%	2%[9.22 µM]	10%	?
COc1ccc(S(=O)(=O)N2CCSC2c2ccc(OC)c(OC)c2)cc1 (centres undefined)	-6%	2%	0%	-1%	-15%
COc1ccc(C2=NN(CC(=O)NCCc3ccc(OC)c(OC)c3)C(=O)CC2)cc1	.	.	.	.	-10%[10.9 µM]
O=C(c1cnccn1)N1CCC2(CC1)CN(C(c1ccccc1)c1ccccc1)C2	-18%	2%	0%[9.22 µM]	-9%	.
Cn1c(C(=O)NCCCN2CCN(c3ccccc3F)CC2)cc2c(=O)n(C)c3ccccc3c21	1%	0%	.	6%	-36%
CC(=O)CCc1oc2ccc(NC(C)=O)cc2c1-c1ccc(C)o1	32µM*	0%	?	10%	-41%
COc1ccc(Cn2c(SCC(=O)Nc3ccc(OC)cc3)nc3ccccc32)cc1	.	.	.	.	-10%[10.9 µM]
COc1ccccc1Cn1c(-c2ccco2)nc2nc3ccccc3nc21	-18%	2%[57.5 µM]	13µM*	-2%	-1%

From PubChem
